Measured values reported in the supplement of paper PMC6555819.

Assays:
Test in all cases: PBM binding z-score (relative to random genomic background probes); higher = stronger binding; sequences stand for … in GC…GCGATTGACAGCGTAGAATGAAGG
[1] = tested on: RARb homodimer (NR concentration 270 nM)
Outline: (§1)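 Ligand-free nuclear receptor dimers were bound for 1 h to custom Agilent 4×180K protein-binding microarrays. Detection used antibodies against each partner (one per run). Binding z-scores rest on regression-normalized fluorescence, with random background probes as the reference.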

[2] = tested on: RARg:RXRa (NR concentration 270 nM, RXRa partner concentration 90 nM)
Outline: as §1

[3] = tested on: RARg homodimer (NR concentration 270 nM)
Outline: as §1

[4] = tested on: RXRa DBDmut IVT, anti-RXR (DBD mutation: RXRa K156A/R161A, NR concentration 90 nM)
Outline: as §1

[5] = tested on: RXRa homodimer (NR concentration 180 nM)
Outline: as §1

[6] = tested on: THRa:RXRa (NR concentration 90 nM, RXRa partner concentration 90 nM)
Outline: as §1

[7] = tested on: THRa homodimer (NR concentration 90 nM)
Outline: as §1

[8] = tested on: VDR homodimer (NR concentration 270 nM)
Outline: as §1

| Sequence | PBM binding z-score [1] | PBM binding z-score [2] | PBM binding z-score [3] | PBM binding z-score [4] | PBM binding z-score [5] | PBM binding z-score [6] | PBM binding z-score [7] | PBM binding z-score [8] |
| --- | --- | --- | --- | --- | --- | --- | --- | --- |
| TCGAGTAGGTTACGGGGGCCTTCAGGGATGAAGA | 1.03 | 1.81 | 1.33 | 0.49 | 1.47 | 1.95 | 0.405 | 0.302 |
| ATATGTAGGTTAGGGTCATTCAAAAAGTAGGGAA | 3.59 | 4.25 | 3.19 | 2.67 | 5.4 | 4.28 | 3.27 | 3.17 |
| GATACAGAGTCAGCTAGAGGCCAGAGTATGGAAA | -0.00482 | 0.958 | 0.249 | -0.732 | -0.0704 | -0.305 | -1.05 | -0.0123 |
| GATACAGGGTCAGCTTGAGGCCAGAGTATGGAAA | 2.94 | 5.72 | 4.77 | 1.81 | 4.55 | 3.73 | 0.959 | 0.666 |
| CGAACTAGGCCAAAGGACAGTGAAAGGCGACGTA | 0.837 | 0.441 | 1.2 | -0.376 | 0.196 | -0.277 | -0.915 | -0.627 |
| CGAACTAGATCAAAGGACAGTGAAAGGCGACGTA | 0.779 | 0.0763 | 0.823 | -0.208 | -0.0824 | 0.0238 | -0.506 | 0.0452 |
| CAAACTAGGTCACCGGGAGGTCAAAGTCCGCATG | 5.88 | 8.67 | 7.68 | 2.07 | 7.06 | 4.94 | 4.06 | 4.85 |
| TCGAGTAGGTTACGGGGGCATTCAGGGATGAAGA | 2.45 | 3.55 | 2.61 | 1.79 | 2.77 | 3.81 | 1.25 | 2.57 |
| TAGCCTAGGTCAGATCGGGCCAGTCTACGCTATA | 2.16 | 2.51 | 3.36 | -0.601 | 1.31 | 4.1 | -0.0683 | -0.368 |
| TGACTGAGGTTAAAGATCAGGGAACGTGGCGTCG | 0.864 | 2.39 | 1.35 | 0.903 | 3.77 | 2.41 | 0.422 | 0.537 |
| CAAACTAGGTCACGAAAGGTCAACGTCGAATGAC | 6.16 | 8.06 | 8.96 | 2.47 | 8.35 | 5.36 | 2.98 | 3.47 |
| ATAGGTAGGTTAGGGTCATTCAGAAAGTAGGGAA | 3.99 | 4.32 | 4.06 | 2.36 | 5.28 | 4.76 | 3.77 | 4.51 |
| ACTTACGGGTCAAGGAGGTTATAGCACGCGTATA | 3.46 | 5.23 | 4.78 | 2.07 | 5.73 | 3.33 | 0.489 | 2.26 |
| ATATGAAGGTTAGGGTCATTCAGAAAGTAGGGAA | 3.58 | 4.37 | 3.36 | 2.29 | 5.38 | 4 | 3.15 | 4.12 |
| CTATGTAGGTTAAGGGGGTCAGTCAGTTTGAAAG | 3.63 | 4.2 | 3.72 | 1.75 | 4.08 | 3.17 | 1.89 | 3.99 |
| CAAACTAGGTCACGAGGTCAAAGTCCGCTTCCCG | 5.59 | 7.56 | 6.9 | 3.1 | 7.59 | 4.76 | 4.67 | 4.9 |
| CAAACTAGGTCAAAGGTCAAAATCGAGCCAACCA | 5.03 | 8.72 | 7.08 | 3.07 | 10.1 | 4.95 | 1.51 | 2.94 |
| CGTCTAAGGTCAAGGTCAGTGAAAGAGACTCGAA | 5.28 | 7.24 | 8.01 | 4.05 | 7.32 | 4.53 | 4.38 | 3.2 |
| TCGAGTAGGTTACGGGGGCATTCACGGATGAAGA | 2.05 | 3.38 | 2.31 | 1.78 | 3.16 | 2.86 | 1.23 | 2.93 |
| CCGACGGGGGCAAGGTTACCATAACGCACAGCCA | 2.54 | 3.79 | 3.51 | 2.32 | 3.35 | 3.09 | 1.26 | 1.78 |
| CCGAGTAGGTTACGAGGGGGCGTTCAGTGCGAAT | 1.42 | 2.52 | 1.89 | 1.17 | 1.42 | 3.16 | 0.485 | 2.88 |
| CCGACGGGGGCAGAAAGGTTACCATACCATCCGG | 3.29 | 4.2 | 3.58 | 1.16 | 3.31 | 2.99 | 0.6 | 2.21 |
| ATATGAAGGTTATCGGGTCATTCAGTTTGCGCAT | 3.17 | 4 | 2.89 | 2.04 | 4.02 | 3.38 | 2.69 | 4.06 |
| ACTAGTTGGTAAGCTGAGGTCACACACAATTCGG | 4.01 | 3.45 | 2.93 | 1.25 | 3.57 | 4.52 | 5.19 | 3.29 |
| CCTACTGGGCCAAGGTCTTTGATCAGTCAAAGCA | 0.263 | -0.131 | -0.0886 | -1 | -0.568 | 0.0825 | -0.301 | -0.659 |
| TCGAGCAGGTTACGGGGGCATTCAGGGATGAAGA | 2.18 | 3.37 | 2.29 | 1.34 | 2.92 | 3.65 | 0.993 | 2.9 |
| CGTCCAAGGTCAAGGTGAGTGAAAGAGACTCGAA | 3.64 | 5.92 | 6.65 | 3.37 | 6.02 | 3.8 | 2.86 | 1.94 |
| TTATCAAGGTGAAAGGTCGTTGATGCACGCCTTG | 2.42 | 4.25 | 2.44 | 0.854 | 5.89 | 3.44 | 1.19 | 1.54 |
| CCGAGTAGGTTACGAGGGGGAATTCAGTGCGAAT | 0.662 | 1.53 | 1.1 | 0.572 | 1.09 | 1.79 | 0.0868 | 0.419 |
